Screens as filed in PubChem.
BAZ2B inh = qHTS Assay for Inhibitors of BAZ2B; Bromodomain adjacent to zinc finger domain protein 2B (Homo sapiens), Q9UIF8; AlphaScreen BAZ2B-H3K14Ac peptide displacement; Potency, µM (doses to about 114 µM), inactives show at the top dose activity change, negative = inhibition, usual class: inhibitors; actives 4.4% (n = 360,000); AID 504333, 2011; further: on the % scale 0 is the no-effect control and ±100 the full control effect; nearly all actives have a fitted effect of over 60% in size
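AlphaScreen displacement: compounds (up to 110uM) incubated 30 min at room temperature with a preformed 50 nM BAZ2B/50 nM biotinylated H3K14Ac peptide complex in PBS pH 7.4 with Tween-20. Donor and acceptor beads at 10 ug/mL final added, 20 min light-protected before reading.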
HP1b chromo inh = HTS for Inhibitors of HP1-beta Chromodomain Interactions with Methylated Histone Tails; Potency, µM (highest dose often 114 µM), without a hit: at the top dose activity change, negative = inhibition, most hits filed as inhibitors; AID 540317, 2011; actives 0.56% (n = 390,000); Chromobox protein homolog 1 (Homo sapiens), P83916; AlphaScreen HP1-beta / biotin-H3K9me3 peptide binding; further: nearly all actives have a fitted effect of over 70% in size
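HP1-beta protein (50 nM final) preincubated 30 min at room temperature with biotinylated H3(1-18)K9me3 peptide (50 nM) in PBS pH 7.4, 0.01% Tween-20, then compound added for 30 min. AlphaScreen streptavidin donor/nickel chelate acceptor beads (10 ug/mL final), 30 min dark, luminescence read.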
JMJD2A Tudor inh = qHTS Assay for Inhibitors of JMJD2A-Tudor Domain; AlphaScreen JMJD2A-Tudor / H3K4me3 peptide binding; Potency, µM (series often up to 114 µM), without a hit: at the top dose activity change, negative = inhibition, most hits filed as inhibitors; actives 4.4% (n = 390,000); further: on the % scale 0 is the no-effect control and ±100 the full control effect; nearly all actives have a fitted effect of over 50% in size
L3MBTL1 inh = qHTS Assay for the Inhibitors of L3MBTL1. actives 0.66% (n = 230,000). Potency, µM (titrated, usually from 57.1 µM), for the others: top-dose activity, negative = inhibition, most hits filed as inhibitors. AID 485360, 2010. Lethal(3)malignant brain tumor-like protein 1 (Homo sapiens), Q9Y468. AlphaScreen L3MBTL1–H3K9me1 peptide binding; further: on the % scale 0 is the no-effect control and ±100 the full control effect; nearly all actives have a fitted effect of over 60% in size
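Read-out is AlphaScreen signal from streptavidin donor and nickel chelate acceptor beads (10 ug/mL final each) bridging L3MBTL1 (50 nM) and biotinylated K9-monomethylated H3(1-15) peptide (75 nM), after 30 min compound exposure at room temperature.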
Sfp PPTase inh = qHTS Assay for Inhibitors of Bacillus subtilis Sfp phosphopantetheinyl transferase (PPTase); 4'-phosphopantetheinyl transferase ffp (Bacillus subtilis), Q9F4F7; Biochemical Sfp PPTase activity, qHTS; Potency, µM, inactives show largest response in the series, negative = inhibition, usual class: inhibitors; actives 3.5% (n = 310,000);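 further: the enzyme is Sfp with the accession as filed and its product quenches rhodamine fluorescence; 0% = enzyme reaction without inhibitor and -100% = no enzyme wells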
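Fluorescence-quenching assay with 15 nM Sfp, 5 uM rhodamine-CoA and 12.5 uM BHQ-2-labelled ybbR peptide in pH 7.6 Hepes/MgCl2 buffer. Enzyme was pre-incubated with compound for 15 min at room temperature. Rate was taken from the 30-min fluorescence change (525/598 nm).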
G9a block = qHTS Assay for Inhibitors of Histone Lysine Methyltransferase G9a | actives 8.8% (n = 350,000) | Histone-lysine N-methyltransferase EHMT2 (Homo sapiens), Q96KQ7 | G9a H3K9 monomethylation, AlphaScreen, 2 h | Potency, µM (titrated, usually from 102 µM), without a hit: top-dose activity, negative = inhibition, hits mostly inhibitors; further: on the % scale 0 is the no-effect control and ±100 the full control effect; nearly all actives have a fitted effect of over 75% in size
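G9a (20 nM) was preincubated 15 min with compound, then reacted 2 h at room temperature with 500 nM biotin-H3K9 peptide and 20 µM SAM. Monomethyl-H3K9 detected by AlphaScreen using anti-H3K9me1 antibody.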
* marks the source's active call; other numbers are inactive results; ? = inconclusive; nt = no result shown; ! = not confirmed by another sample; [ ] = remark or other dose. Rows were chosen to be rich in hits. Some 12% of all compounds tested hit in one or more screens of this group. The call rests on the fitted dose curve; in most records, active means well fitted curve in the direction sought with a large enough effect; inconclusive means small, poorly fitted or top-dose-only effect, or another doubt; inactive means no such curve, though single readings can be large; an effect the other way counts as inactive or inconclusive. Potency means the concentration at half of the fitted maximal effect.

SMILES	BAZ2B inh	HP1b chromo inh	JMJD2A Tudor inh	L3MBTL1 inh	Sfp PPTase inh	G9a block
CCc1ccc(N2C(=O)NC(=O)C(Cc3ccc(OC)cc3OC)C2=O)cc1 (stereo not drawn)	-20%	40%	-10%	nt	50µM*	?
COc1cc(Cc2ccc(N)c(OC)c2)ccc1N	?	-21%	?	-1%	7%	71µM*
CCOC(=O)C1CCN(Cc2ccc(Cl)nc2)CC1	0%	44%	-11%	nt	12%	7%[2.33 µM]
COc1cc(Br)c(CNCCc2ccc3c(c2)OCO3)cc1OC	?	?	25µM*	-7%	-5%	8.9µM*
COc1cccc(CNCCc2c[nH]c3ccccc23)c1OC	-16%	28%	3%	nt	9%	?
Fc1cccc(F)c1CN1CCN(c2ccc(Cl)cc2)CC1	-7%	-1%	-18%	nt	3%	13%
Cc1ccccc1N1C(=O)NC(=O)/C(=C\c2cc(Br)c(N3CCOCC3)o2)C1=O	?	?	-27%	?	-17%	?
CCOP(=O)(CN(CC)CCNP(=O)(OCC)OCC)OCC	12%[57.1 µM]	17%	?	6%	20%	50µM*
CC1CCN(c2ccccc2NC(=O)c2cc3ccccc3o2)CC1	7%	86%	29%	nt	4%	103%
CSc1ncc(Cl)c(C(=O)O)n1 (tested in a mixture with another compound)	?	15%	79µM*	nt	1%	nt
N[C@@]1(C(=O)O)CC[C@@H](C(=O)O)C1	-1%	-16%	50µM*	0%	nt	30µM*!
C=C(C)[C@H]1O[C@H]2CC[C@@]3(C)[C@@](O)(CC[C@H]4[C@@H]5OC(C)(C)[C@H]6C[C@@H]7C(=C)Cc8c(Cl)cc9[nH]c(c5c9c8[C@@]76O)[C@@]43C)[C@]23O[C@@H]3[C@H]1O	nt	nt	nt	nt	16%	13%[59 µM]
CN(C(=O)Cc1ccc(Cl)c(Cl)c1)C(CN1CCCC1)c1cccc(N=C=S)c1 (stereo not drawn)	nt	nt	nt	nt	45µM*	18µM*
CC(=O)NC(Cc1ccc(N(CCCl)CCCl)cc1)C(=O)NC(C(=O)O)C(C)C (stereo not drawn)	-38%	21%	1%	-4%	8%	-48%
Clc1ccc(CCNCc2ccncc2)c(Cl)c1	50µM*	-6%	32µM*	nt	-16%	4µM*
CC(=O)OCC1=C[C@H]2[C@@H]3C(C)(C)[C@]3(OC(=O)Cc3ccccc3)C[C@@H](C)[C@]2(O)[C@@H]2C=C(C)C(=O)[C@@]2(O)C1	nt	nt	nt	nt	15%	nt
C[C@H](CO)N1C[C@H](C)[C@@H](CN(C)C(=O)Nc2ccccc2)Oc2c(NS(=O)(=O)c3ccc(F)cc3)cccc2C1=O	nt	48%	-6%	9%	nt	nt
C[C@H]1COC2=C1C(=O)C(=O)c1c2ccc2c1CCCC2(C)C	14µM*	?	32µM*	?	-2%	-169%[59 µM]
CC(C)(C#N)O[C@H]1OC(CO)C(O)C(O)C1O (stereo partly drawn)	nt	nt	nt	nt	14%	nt
C[C@H]1CCCC=CC2C[C@H](O)C[C@@H]2[C@H](O)/C=C\C(=O)O1 (stereo partly drawn)	nt	nt	nt	nt	-1%	nt
CN1CCc2cc(O)cc3c2[C@H]1Cc1ccc(O)c(O)c1-3	nt	?	7.9µM*	nt	nt	1.7µM*
CCCCSP(=O)(SCCCC)SCCCC	nt	nt	nt	nt	2%	nt
COc1ccc2c(c1O)-c1cccc3c1C(C2)N(C)CC3 (stereo not drawn)	nt	nt	nt	nt	nt	12%[12.7 µM]
CN1C(=S)CN=C(c2ccccc2)c2cc(Cl)ccc21	nt	nt	nt	nt	-2%	-47%[12.7 µM]
O=C(N/N=C/c1c(O)n(Cc2ccc(F)cc2)c(=O)[nH]c1=O)c1ccccc1	79µM*	41%	?	-29%	24%	1%
SMILES	BAZ2B inh	HP1b chromo inh	JMJD2A Tudor inh	L3MBTL1 inh	Sfp PPTase inh	G9a block
COc1ccc(OCC#CCN2CCC(C)CC2)cc1	28µM*	35µM*	-32%	-3%	-21%	8.9µM*
O=c1[nH]c(=S)[nH]c(O)c1N=Nc1ccc(S(=O)(=O)N2CCOCC2)cc1	?	18%	-29%	-10%	-18%	nt
Cc1cc(C)nc(OC(=O)c2ccc(Cl)cc2Cl)n1	-17%	nt	nt	3%	33%	28%[12.7 µM]
CC(=O)CC(c1ccc(O)cc1)c1c(O)c2ccccc2oc1=O (stereo not drawn)	nt	nt	nt	nt	20%	nt
C[N+]1(C)C2CCC1CC(OC(=O)c1ccco1)C2 (stereo not drawn)	-15%	32%	-8%	nt	-10%	nt
COCCNC(=O)c1c(NC(=O)c2ccc(Br)o2)n(Cc2ccccc2)c2nc3ccccc3nc12	21%	100%	27%	-26%	28µM*	?
C=C1C/C(=C\C)C(=O)O[C@@H]2CCN3CC=C(COC(=O)[C@@]1(C)O)[C@H]23	nt	nt	nt	nt	14%	22%[21.5 µM]
COc1cccc(C2=CC(c3cc(Br)ccc3F)n3nnnc3N2)c1 (stereo not drawn)	8%	64%	-10%	nt	nt	11µM*
O=S(c1ccccc1)c1ccccc1	nt	42%	-5%	nt	nt	nt
O=C(Oc1ccc(C(=S)N2CCOCC2)cc1)c1ccc([N+](=O)[O-])cc1[N+](=O)[O-]	-1%	13%	?	2%	-10%	45µM*
Cc1cc(C)c(-n2c(O)c(/C=N/NC(=O)c3ccncc3)c(=O)[nH]c2=O)c(C)c1	-39%	49%	?	-8%	13%	8%
CCOP(=O)(C#Cc1ccccc1)C(O)c1ccc(Br)cc1 (stereo not drawn)	0%	26%	-13%	nt	3%	2%
Cc1cccc(-n2c(O)c(/C=C3/C(c4ccccc4)=Nc4ccccc43)c(=O)[nH]c2=O)c1	40µM*	-10%	?	nt	-16%	?
CCOc1ccccc1CNCCc1ccc2c(c1)OCO2	3%	21%	-11%	-1%	14%	13%
